Data taken from PubChem BioAssay.
Active and inactive are the calls of the source.

Tested on: not listed separately
Assay: blood-stage malaria parasite viability loss – strain 3D7, DAPI fluorescence, 100 nL, primary screen (AID 1184);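 note: parasites grown inside human red blood cells in medium with human serum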
Conditions: P. falciparum 3D7 growth, 3 d, higher = more signal
`COc1ccc(COC(=O)NN=C2C[C@@H](O)[C@@H](O)[C@@H]3[C@@H]4C(=O)N(Cc5ccccc5)C(=O)[C@@H]4CC[C@@H]23)cc1` gave a z-score of 0.0711.
`COC(=O)CC=C[C@@H](C)[C@@H](C=NOC(C)CN1CCCCc2nc(C)c(C)cc21)OC` (stereo partly specified) gave a z-score of 1.
For `CC(C)=CCCC(C)=CCON=C1C[C@@H](O)[C@@H](O)[C@@H]2[C@@H]3C(=O)N([C@@H](C)c4ccccc4)C(=O)[C@@H]3CC[C@@H]12`, the z-score was -0.81.
Compound `CCN1C(=O)[C@H]2[C@H]3[C@H](O)[C@H](O)CC(=NOCC[C@@H]4C=C[C@H](OC(C)=O)[C@@H](COC(C)=O)O4)[C@@H]3CC[C@H]2C1=O` has a z-score of 0.145.
`CC(=O)OC[C@H]1O[C@@H](ON=C(C)CCN2CCCCc3nc(C)c(C)cc32)[C@H](OC(C)=O)[C@@H](OC(C)=O)[C@@H]1OC(C)=O` gave a z-score of -0.98.

Target: Homeobox protein Hox-A13 (Mus musculus) (UniProt Q62424)
Sequence (Q62424 whole entry, looked up): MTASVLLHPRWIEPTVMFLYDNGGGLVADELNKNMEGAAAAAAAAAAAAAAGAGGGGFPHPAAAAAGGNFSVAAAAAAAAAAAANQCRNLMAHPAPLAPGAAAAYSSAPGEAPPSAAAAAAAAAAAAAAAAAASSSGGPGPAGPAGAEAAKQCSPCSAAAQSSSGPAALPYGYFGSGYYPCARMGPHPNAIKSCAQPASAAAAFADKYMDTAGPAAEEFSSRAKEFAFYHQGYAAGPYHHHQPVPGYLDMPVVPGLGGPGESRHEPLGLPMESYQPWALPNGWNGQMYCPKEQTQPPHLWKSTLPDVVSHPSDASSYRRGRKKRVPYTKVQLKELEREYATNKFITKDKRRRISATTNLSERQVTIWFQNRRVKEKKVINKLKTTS
Assay: disruptors of Hoxa13 oligonucleotide interaction – biochemical, fluorescence polarization, labeled oligonucleotide, primary screen (AID 1185)
Conditions: Hoxa13:DNA binding, 15 min, higher = more signal, called active from +8 up or from −8 down
In the case of `COC(=O)[C@@H]1CC[C@H](C)[C@@H](c2ccc(Br)cc2)N1`, the z-score was -0.164 (inactive).
For `CCc1cc2c(nc1CC)CCN(CCC(C)=NOC(C)CN1CCCCc3nc(C)c(C)cc31)C2` (stereo unspecified), the z-score was -7.64 (inactive).
With `CCOC(=O)[C@H](Cc1ccccc1)NC(=O)CCC1CC(OC(=O)NCc2ccc3c(c2)OCO3)CC2(CCCC(COC(=O)NCCOc3ccccc3)O2)O1` (stereo partly specified) the z-score was -0.985 (inactive).
With `COC(=O)[C@@H]1CC[C@H](C)[C@@H](c2ccc(C)cc2)N1C(=O)c1ccc(C=NOC[C@H]2O[C@H](c3ccccc3)C=C[C@@H]2Oc2ccc(OC)cc2)cc1` the z-score was -0.0628 (inactive).
In the case of `COC(=O)CC=C[C@@H](C)[C@@H](C=NOC[C@@H](C)[C@H](OCc1ccccc1)C(C)C)OC`, the z-score was -3.36 (inactive).
In the case of `CCOC(=O)CCN1C(=O)[C@H]2[C@@H]3C(=CC[C@H]2C1=O)C(=O)[C@H]1O[C@H]1[C@H]3O`, the z-score was -4.11 (inactive).
With `CC(CCN1CCCc2nc(C)c(C)cc21)=NOC[C@@H](C)[C@H](OCc1ccccc1)C(C)C` the z-score was -3.09 (inactive).
For `O=C1[C@H]2CCn3c(=O)n(Cc4cc5c(cc4Cl)OCO5)c(=O)n3[C@H]2[C@H](O)[C@@H]2O[C@H]12`, the z-score was -0.543 (inactive).
With `CCC1=NOC(CCC2CC(OC(=O)NCc3cccc4c3OCO4)CC3(CCCC(COC(=O)NCCc4ccc(Cl)cc4)O3)O2)C1` (stereo unspecified) the z-score was -2.58 (inactive).
In the case of `C=CC[C@@H]1C=C[C@H](ON=CC[C@@H]2C=C[C@H](OC(C)=O)[C@@H](COC(C)=O)O2)[C@@H](CO)O1`, the z-score was -0.273 (inactive).
In the case of `CO[C@@H]1COC(=O)[C@H](COCc2ccccc2)NC(=O)CC=C[C@@H](C)[C@H](OC)COC(=O)[C@@H](C)NC(=O)CC=C[C@H]1C`, the z-score was -1.83 (inactive).
In the case of `O=C1C[C@@H](O)[C@@H](O)[C@@H]2[C@@H]3C(=O)N(Cc4ccccc4)C(=O)[C@@H]3CC[C@H]12`, the z-score was -1.12 (inactive).
In the case of `CC(C)CN1CCc2nc(-c3ccccc3)c3c(c2C1)CO[C@@H](C)C3`, the z-score was -4.73 (inactive).
In the case of `COC(=O)[C@@H]1CC[C@H](C)[C@@H](c2ccc(Br)cc2)N1C(=O)C(F)(F)F`, the z-score was -0.733 (inactive).
With `CC(C)[C@@H](OCc1ccccc1)[C@H](C)C=NO[C@H](C)c1cn([C@@H]2COC[C@H]2O)nn1` the z-score was -0.967 (inactive).
For `CCN1C(=O)[C@H]2[C@H]3[C@H](O)[C@H](O)CC(=NO[C@@H](C)c4cc(-c5c(C)cc(C)cc5C)no4)[C@@H]3CC[C@H]2C1=O`, the z-score was -6.73 (inactive).
In the case of `CCOC(=O)NN=C1C[C@@H](O)[C@@H](O)[C@@H]2[C@@H]3C(=O)N(CC)C(=O)[C@@H]3CC[C@H]12`, the z-score was 0.368 (inactive).
With `CON(C)C(=O)c1nnc2c(n1)[nH]c1ccccc12` the z-score was 0.447 (inactive).
For `CCc1cc2c(nc1CC)CCN(CCC(C)=NOCC[C@@H]1C=C[C@H](OC(C)=O)[C@@H](COC(C)=O)O1)C2`, the z-score was -5.38 (inactive).
With `CC(C)CON=C1C[C@@H](O)[C@@H](O)[C@@H]2[C@@H]3C(=O)N(c4ccc(F)cc4F)C(=O)[C@@H]3CC[C@@H]12` the z-score was -0.567 (inactive).
In the case of `COC(=O)CC=C[C@@H](C)[C@@H](C=NOC[C@@H](O)COCc1ccco1)OC`, the z-score was -0.341 (inactive).
With `C[C@H]1CC[C@H]2C(=O)O[C@H](CO)CN2[C@@H]1c1ccc(Br)cc1` the z-score was -3.98 (inactive).
With `COC(=O)[C@H](C)NC(=O)CCC1CC(OC(=O)NCc2ccc3c(c2)OCO3)CC2(CCCC(COC(=O)NCCCN3CCCC3=O)O2)O1` (stereo partly specified) the z-score was -5.61 (inactive).
In the case of `CC(C)CON=C1C[C@@H](O)[C@@H](O)[C@@H]2[C@@H]3C(=O)N(C(C)(C)C)C(=O)[C@@H]3CC[C@@H]12`, the z-score was -0.298 (inactive).
With `COC(=O)[C@H](C)NC(=O)CCC1CC(OC(=O)NCCc2ccc(F)cc2)CC2(CCCC(COC(=O)NCc3ccccc3)O2)O1` (stereo partly specified) the z-score was -1.56 (inactive).
In the case of `O=C1[C@H]2[C@H]3[C@H](O)[C@H](O)CC(=NO[C@@H]4O[C@H](CO)[C@@H](O)[C@H](O)[C@H]4O)[C@@H]3CC[C@H]2C(=O)N1C[C@@H]1CCCO1`, the z-score was -0.192 (inactive).
With `CC(CCC(=O)OC[C@H]1O[C@H](C#Cc2ccccc2)C=C[C@@H]1Oc1ccc(C)cc1)=NO[C@@H](C)c1cc(-c2c(C)cc(C)cc2C)no1` the z-score was -1.88 (inactive).
With `COC(=O)[C@H](C)NC(=O)CCC1CC(OC(=O)NCc2cccc3ccccc23)CC2(CCCC(COC(=O)NCCOc3ccccc3)O2)O1` (stereo partly specified) the z-score was -6.3 (inactive).
With `Cc1cc2c(nc1C)CCCCN2CC(O)CN1CCCc2nc(-c3ccc(Br)cc3)ccc21` (stereo unspecified) the z-score was -4.77 (inactive).
In the case of `COC(OC)[C@@H](C)[C@H](OC)[C@@H](C)[C@H](OC)c1ccccc1`, the z-score was -0.402 (inactive).
In the case of `CCCC[C@H]1CN2[C@@H](CC[C@@H](C)[C@@H]2c2ccc(Br)cc2)C(=O)O1`, the z-score was -3.59 (inactive).
With `COc1ccc(COC(=O)NN=C2C[C@@H](O)[C@@H](O)[C@@H]3[C@@H]4C(=O)N(Cc5ccccc5)C(=O)[C@@H]4CC[C@@H]23)cc1` the z-score was 0.19 (inactive).
With `COC(=O)CC=C[C@@H](C)[C@@H](C=NOC(C)CN1CCCCc2nc(C)c(C)cc21)OC` (stereo partly specified) the z-score was -4.37 (inactive).
For `CC(C)=CCCC(C)=CCON=C1C[C@@H](O)[C@@H](O)[C@@H]2[C@@H]3C(=O)N([C@@H](C)c4ccccc4)C(=O)[C@@H]3CC[C@@H]12`, the z-score was -1.3 (inactive).
In the case of `CCN1C(=O)[C@H]2[C@H]3[C@H](O)[C@H](O)CC(=NOCC[C@@H]4C=C[C@H](OC(C)=O)[C@@H](COC(C)=O)O4)[C@@H]3CC[C@H]2C1=O`, the z-score was -1.8 (inactive).
For `CC(=O)OC[C@H]1O[C@@H](ON=C(C)CCN2CCCCc3nc(C)c(C)cc32)[C@H](OC(C)=O)[C@@H](OC(C)=O)[C@@H]1OC(C)=O`, the z-score was -3.93 (inactive).
